From PubChem BioAssay (NCI)
The panel holds about 83,000 compounds, 20% with a hit somewhere; the sample as a whole holds those more often.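 Plates (96-well) were seeded with cells, treated with compound at one concentration, and incubated for 48 hours before percent growth was determined.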 Values without a mark were called inactive. Calls of active or inactive are those of the source. The calls were made as follows: active = growth percent below 10; inactive = the rest.

Legend:
Assay in all cases: NCI-60 one-dose screen, 48 h (100 = growth as untreated, 0 = no growth, -100 = all killed)
Details in all cases: 10 µM
DU-145 prostate = test system: DU-145 prostate
K-562 leukemia = test system: K-562 leukemia
MALME-3M melanoma = test system: MALME-3M melanoma
MDA-MB-231 breast = test system: MDA-MB-231 breast
SF-268 CNS = test system: SF-268 CNS
SF-295 CNS = test system: SF-295 CNS
SF-539 CNS = test system: SF-539 CNS
UACC-257 melanoma = test system: UACC-257 melanoma
M14 melanoma = test system: M14 melanoma

Structure (SMILES) | growth (DU-145 prostate) | growth (K-562 leukemia) | growth (MALME-3M melanoma) | growth (MDA-MB-231 breast) | growth (SF-268 CNS) | growth (SF-295 CNS) | growth (SF-539 CNS) | growth (UACC-257 melanoma) | growth (M14 melanoma)
COc1ccc(C(=O)/C=C/c2cc(F)cc(C(F)(F)F)c2)cc1S(N)(=O)=O | 14.1% | 5.44% (active) | -64.2% (active) | -90.5% (active) | 20.8% | -47.5% (active) | -77.8% (active) | -9.77% (active) | -68.4% (active)
COc1cnc2c(c1)C(=O)c1c-2n(CCCNCCO)c(=O)c2cc(OC)c(OC)cc12 | 15.6% | 26.8% | 49% | 19.2% | 44% | 6.94% (active) | -52.7% (active) | 68.3% | 23.1%
O=c1oc2ccccc2cc1-c1csc(N=Nc2c(O)[nH]c3ccc(Br)cc23)n1 | 94.2% | 103% | 56.3% | 56.5% | 51.2% | 39.5% | 35.6% | 105% | 97.5%
Cc1ccc2nc(-c3ccc(-c4nnc(SCC(=O)Nc5ccc(Br)cc5)o4)cc3)[nH]c2c1 | 82.9% | 7.89% (active) | 87.1% | 77.9% | 80.6% | 63.8% | 68.3% | 96.5% | 66.6%
CCOC(=O)CNC(=O)CN(Cc1ccccc1)C(=O)[C@@]1(C)CCC[C@]2(C)[C@H]3C[C@H]4C(C(C)C)=C[C@]3(CC[C@H]21)[C@@H]1C(=O)OC(=O)[C@@H]14 | 92.8% | 24.9% | 101% | 88.1% | 92.7% | 48.6% | 91.8% | 89.5% | 73.3%
COc1ccc(NC(=O)CSc2nnc(-c3ccc4nc(-c5ccc(Cl)cc5)[nH]c4c3)o2)cc1 | 55.4% | 14.7% | -81.7% (active) | 20.5% | 48% | 26.1% | 50.5% | 71.5% | 14.8%
COc1ccc(OC)c(-c2cc(-c3c[nH]c4ccccc34)nc(N)c2C#N)c1 | 13% | 8.61% (active) | -3.02% (active) | 12.8% | 9.75% (active) | -69.4% (active) | -60.3% (active) | 22.4% | -8.47% (active)
CN1CCN(Cc2ccc(NC(=O)c3cncc(C#Cc4cnc5ccc(N[C@@H]6CCOC6)nn45)c3)cc2C(F)(F)F)CC1 | -100% (active) | -0.568% (active) | -99.1% (active) | -94.7% (active) | -80.7% (active) | -98.6% (active) | -100% (active) | -85.9% (active) | -83.3% (active)
COc1ccc(-c2cc(C(=O)N=Nc3c(O)[nH]c4ccc(F)cc34)c3ccccc3n2)cc1 | 74.7% | 25.2% | 25.3% | 6.12% (active) | 47.9% | 104% | 39.5% | 109% | 74.4%
O=C(NO)c1ccc(Cn2ccc3c(Nc4ccccc4)ncnc32)cc1 | 20% | 12.1% | -4.38% (active) | -30.6% (active) | 30.8% | -67.5% (active) | -80% (active) | 26.5% | 10.5%
C/C(=N\NC(N)=S)c1ccc(Nc2nc(SC(C)C)nc(-c3ccccc3)c2C#N)cc1 | 70.5% | 87.2% | 55.7% | 40.5% | 54.8% | 44.3% | 30.7% | 85.1% | 77.4%
Cc1ccc(-c2ccc(SCC(=O)Nc3ccc(S(N)(=O)=O)cc3Br)nn2)cc1 | 21.5% | 72.4% | 29% | 1.3% (active) | 45.9% | 21.6% | 13.3% | 77.9% | 69.5%
Cc1ccc(-c2cc(C(=O)N=Nc3c(O)[nH]c4ccccc34)c3ccccc3n2)cc1 | 3.29% (active) | 13.8% | 36.5% | 2.78% (active) | 36.4% | 94.3% | -66.2% (active) | 81% | 70.5%
O=C(/C=C/Nc1ccccc1)c1ccc2c(c1)Nc1ccccc1S2 | 84.3% | 90.6% | 71.5% | 69.2% | 81.2% | 78.1% | 59.9% | 96.7% | 93.8%
O=C(CNc1nc(-c2ccccc2)cs1)Nc1ccccc1 | 14.1% | 5.68% (active) | -61% (active) | -30.7% (active) | 8.59% (active) | -1.92% (active) | -93.7% (active) | -14.3% (active) | -73.8% (active)
CC[C@]12C=CCN3CC[C@@]4(c5cc(C#CCNc6ccc(C)c(Nc7nccc(-c8cccnc8)n7)c6)c(OC)cc5N(C)[C@H]4[C@@](O)(C(=O)OC)[C@@H]1OC(C)=O)C32 (some centres not stated) | 59.7% | 35.1% | 61.1% | 39.6% | 57.9% | 39.5% | 8.99% (active) | 70.2% | 45.1%
COc1ccc(C2N(c3ccc(Br)cc3)N=C(C(C)=O)N2[C@H]2[C@H](OC(C)=O)O[C@H](COC(C)=O)[C@@H](OC(C)=O)[C@@H]2OC(C)=O)cc1 (some centres not stated) | 85.7% | 65% | 93.4% | 72.1% | 74.9% | 64.1% | 80.7% | 89.9% | 81.5%
Cc1noc2c(Cc3ccc([N+](=O)[O-])cc3)nn(CC(=O)N/N=C/c3ccc(Cl)cc3)c(=O)c12 | 61.6% | 72.8% | 36.9% | 4.43% (active) | 23.5% | 70.1% | 8.2% (active) | 81% | 68.1%
CCOc1ccc(/C=N/NC(=O)Cn2nc(Cc3ccc([N+](=O)[O-])cc3)c3onc(C)c3c2=O)cc1 | -15.2% (active) | 62.5% | -2.13% (active) | -19.9% (active) | -8.68% (active) | 1.32% (active) | -64.5% (active) | 70.3% | 50.9%
O=C(CNc1nc(-c2ccccc2)cs1)Nc1ccc([N+](=O)[O-])cc1Cl | 54.8% | 12.2% | 24% | 10.8% | 29.6% | 34.2% | 2.17% (active) | 58.5% | 34.4%
O=C(NCCCCCCCCCC[P+](c1ccccc1)(c1ccccc1)c1ccccc1)c1ccc(-n2nc(-c3ccccc3O)nc2-c2ccccc2O)cc1 | -45.8% (active) | 6.35% (active) | -94% (active) | -73.6% (active) | -28.8% (active) | -90.4% (active) | -95.9% (active) | -71.5% (active) | -84.9% (active)
O=c1[nH]c2ccc(Cl)cc2cc1CSc1ccc(Nc2nccc(-c3ccc(Cl)cc3)n2)cc1 | 4.82% (active) | 59.3% | 57.5% | 47% | 58.5% | 105% | 45.7% | 96.9% | 84.4%
Cc1ccc(/C=C/C(=O)c2ccc(S(=O)(=O)NCCNc3nc(Nc4ccc(F)cc4)nc(N(C)C)n3)cc2)cc1 | 30% | 12.2% | 69.1% | 38.6% | 34.6% | 37.7% | 41.6% | 61.2% | 14.6%
C=CCn1c(SCC(=O)Nc2ccc(C(=O)/C=C/c3ccccc3)cc2)nnc1-c1c[nH]c2ccccc12 | 65.8% | 14.6% | 92.4% | 69.3% | 53.3% | 35% | -7.36% (active) | 80.3% | 35.3%
O=C(Cc1ccc2c(c1)CN(C1CCC(=O)NC1=O)C2=O)NCc1cccc2ccccc12 (configuration not stated) | -7% (active) | 8.3% (active) | -72.2% (active) | -47.5% (active) | -8.53% (active) | -8.76% (active) | -23.3% (active) | 32.5% | -70.8% (active)
O=C(CNc1nc(-c2ccccc2)cs1)Nc1cccc(Cl)c1 | 53.5% | 19.6% | 64.1% | 30.8% | 30.6% | 22.4% | 42.3% | 62.9% | 34%
OCCCNc1oc(-c2ccccc2)nc1[P+](c1ccccc1)(c1ccccc1)c1ccccc1 | 8.36% (active) | 11.1% | -26% (active) | -8.13% (active) | 6.17% (active) | 2.62% (active) | 4.68% (active) | -10.3% (active) | 10.1%
CCCn1c(=O)c2[nH]c(-c3ccc(OCc4nc5ccc(C)cc5[nH]4)cc3)nc2n(CCC)c1=O | 61.8% | 28.3% | -69% (active) | -50.7% (active) | 66.4% | 12.6% | -84.2% (active) | 65.5% | 59.7%
